Experimental data taken from publication PMC7862700, “An all-to-all approach to the identification of sequence-specific readers for epigenetic DNA modifications on cytosine”.

Key:
Assay in all cases: DAPPL (digital affinity profiling via proximity ligation, sequencing); 10 mM Tris-HCl pH 7.5, 50 mM NaCl, 1 mM DTT, 4% glycerol, room temperature, 30 min; GST-TFs on glutathione beads, 16-mer random dsDNA library, 0.1% formaldehyde crosslink after washing; high values mean tight binding
Conditions in all cases: protein: recombinant; tags: N-terminal GST; dsDNA, one strand shown
[1] = target: T1, FLI1 (Homo sapiens, UniProt Q01543 1-452)
T1 sequence: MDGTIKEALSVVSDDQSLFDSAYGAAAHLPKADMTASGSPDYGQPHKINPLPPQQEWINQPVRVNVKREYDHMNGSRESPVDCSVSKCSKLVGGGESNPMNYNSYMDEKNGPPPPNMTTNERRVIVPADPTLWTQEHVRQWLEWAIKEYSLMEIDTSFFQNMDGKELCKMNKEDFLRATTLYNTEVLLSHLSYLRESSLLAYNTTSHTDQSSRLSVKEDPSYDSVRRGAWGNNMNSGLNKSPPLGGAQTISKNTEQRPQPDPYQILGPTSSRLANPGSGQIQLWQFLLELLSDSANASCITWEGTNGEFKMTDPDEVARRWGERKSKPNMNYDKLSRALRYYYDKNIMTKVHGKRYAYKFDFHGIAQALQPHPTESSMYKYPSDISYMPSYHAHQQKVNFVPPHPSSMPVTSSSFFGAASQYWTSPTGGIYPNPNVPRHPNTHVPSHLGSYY
Method in brief: (§1)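 Pools were built from human transcription factors expressed in yeast as GST fusions, captured on glutathione beads and DNA-barcoded, along with a tag-only sample. Incubation with 200 nmole of a 16-mer random double-stranded DNA library lasted 30 min at room temperature in Tris/NaCl/DTT/glycerol buffer, and was followed by washing, 0.1% formaldehyde crosslinking, proximity ligation, PCR amplification and Illumina NextSeq500 sequencing. Binding signal is the quotient of each hexamer's read frequency for a factor and its frequency for the tag-only sample.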

[2] = target: T2, ELK1 (Homo sapiens, UniProt P19419 1-428)
T2 sequence: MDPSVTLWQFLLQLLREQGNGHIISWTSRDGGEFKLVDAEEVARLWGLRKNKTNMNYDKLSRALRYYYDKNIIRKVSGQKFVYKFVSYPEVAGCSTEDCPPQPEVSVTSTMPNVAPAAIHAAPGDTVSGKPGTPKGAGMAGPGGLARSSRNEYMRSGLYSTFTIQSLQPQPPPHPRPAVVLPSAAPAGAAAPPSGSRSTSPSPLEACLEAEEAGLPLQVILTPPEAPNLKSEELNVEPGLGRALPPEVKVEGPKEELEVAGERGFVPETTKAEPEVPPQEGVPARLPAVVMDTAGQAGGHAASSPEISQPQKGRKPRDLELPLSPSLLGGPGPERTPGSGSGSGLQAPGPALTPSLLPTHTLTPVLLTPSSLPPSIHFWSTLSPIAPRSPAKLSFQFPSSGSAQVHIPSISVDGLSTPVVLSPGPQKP
Method in brief: as §1

[3] = target: T3, GABPA (Homo sapiens, UniProt Q06546 1-454)
T3 sequence: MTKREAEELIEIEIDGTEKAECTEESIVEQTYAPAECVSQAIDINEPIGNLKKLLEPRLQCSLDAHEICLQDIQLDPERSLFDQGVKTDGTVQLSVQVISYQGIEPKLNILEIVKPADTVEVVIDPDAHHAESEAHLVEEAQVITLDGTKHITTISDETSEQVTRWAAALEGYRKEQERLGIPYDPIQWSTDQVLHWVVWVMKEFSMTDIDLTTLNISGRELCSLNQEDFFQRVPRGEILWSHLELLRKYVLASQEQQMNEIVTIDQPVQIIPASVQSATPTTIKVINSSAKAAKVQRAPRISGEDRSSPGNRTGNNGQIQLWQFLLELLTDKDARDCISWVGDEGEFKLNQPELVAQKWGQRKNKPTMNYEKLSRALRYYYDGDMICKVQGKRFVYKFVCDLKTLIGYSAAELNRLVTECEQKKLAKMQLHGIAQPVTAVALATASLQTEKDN
Method in brief: as §1

[4] = target: T4, ERG (Homo sapiens, UniProt P11308 1-479)
T4 sequence: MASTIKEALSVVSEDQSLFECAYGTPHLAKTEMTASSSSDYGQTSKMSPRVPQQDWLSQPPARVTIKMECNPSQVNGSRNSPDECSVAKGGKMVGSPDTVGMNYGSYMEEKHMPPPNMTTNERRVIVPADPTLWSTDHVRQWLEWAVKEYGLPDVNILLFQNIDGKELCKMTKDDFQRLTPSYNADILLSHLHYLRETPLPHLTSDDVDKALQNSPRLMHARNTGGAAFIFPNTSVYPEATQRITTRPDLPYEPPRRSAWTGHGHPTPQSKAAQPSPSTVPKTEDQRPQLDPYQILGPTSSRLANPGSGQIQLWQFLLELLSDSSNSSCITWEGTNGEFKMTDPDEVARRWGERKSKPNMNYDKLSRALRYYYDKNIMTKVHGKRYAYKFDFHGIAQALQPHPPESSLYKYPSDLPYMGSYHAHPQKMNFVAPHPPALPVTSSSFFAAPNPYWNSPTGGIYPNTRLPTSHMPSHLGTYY
Method in brief: as §1

[5] = target: ELF1 (Homo sapiens, UniProt P32519 1-619)
Method in brief: as §1

[6] = target: T5, EHF (Homo sapiens, UniProt Q9NZC4 1-300)
T5 sequence: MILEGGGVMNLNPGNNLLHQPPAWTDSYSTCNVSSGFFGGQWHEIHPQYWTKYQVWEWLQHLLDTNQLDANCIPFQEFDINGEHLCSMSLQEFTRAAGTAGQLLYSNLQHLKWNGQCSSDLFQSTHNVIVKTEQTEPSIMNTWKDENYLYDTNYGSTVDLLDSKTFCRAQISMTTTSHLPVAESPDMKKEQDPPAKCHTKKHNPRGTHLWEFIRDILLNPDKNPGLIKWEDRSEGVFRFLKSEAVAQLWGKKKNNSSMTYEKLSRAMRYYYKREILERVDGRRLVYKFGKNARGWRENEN
Method in brief: as §1

[7] = target: SPI1 (Homo sapiens, UniProt P17947 1-270)
Method in brief: as §1

[8] = target: SPIB (Homo sapiens, UniProt Q01892 1-262)
Method in brief: as §1

[9] = target: T6, ELK3 (Homo sapiens, UniProt P41970 1-407)
T6 sequence: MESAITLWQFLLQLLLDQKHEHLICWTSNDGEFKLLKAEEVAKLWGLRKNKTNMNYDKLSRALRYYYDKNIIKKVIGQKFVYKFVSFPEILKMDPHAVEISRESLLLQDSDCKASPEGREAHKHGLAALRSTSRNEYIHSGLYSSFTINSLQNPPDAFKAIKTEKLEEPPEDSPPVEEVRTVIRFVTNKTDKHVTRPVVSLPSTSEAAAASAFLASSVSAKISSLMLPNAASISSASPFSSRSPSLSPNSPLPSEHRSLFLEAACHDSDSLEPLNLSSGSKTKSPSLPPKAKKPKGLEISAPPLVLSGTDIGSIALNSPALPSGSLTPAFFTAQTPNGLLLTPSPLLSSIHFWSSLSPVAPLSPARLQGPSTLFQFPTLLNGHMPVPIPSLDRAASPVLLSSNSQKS
Method in brief: as §1

SPIB, sequence (Q01892 whole entry): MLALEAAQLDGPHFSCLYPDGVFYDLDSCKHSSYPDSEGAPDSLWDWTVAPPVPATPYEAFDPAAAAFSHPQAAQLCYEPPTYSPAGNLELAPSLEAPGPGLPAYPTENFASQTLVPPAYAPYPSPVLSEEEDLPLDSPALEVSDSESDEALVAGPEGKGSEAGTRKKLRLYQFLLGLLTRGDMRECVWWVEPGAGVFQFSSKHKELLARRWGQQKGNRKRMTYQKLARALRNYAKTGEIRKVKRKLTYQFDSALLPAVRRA
ELF1, sequence (P32519 whole entry): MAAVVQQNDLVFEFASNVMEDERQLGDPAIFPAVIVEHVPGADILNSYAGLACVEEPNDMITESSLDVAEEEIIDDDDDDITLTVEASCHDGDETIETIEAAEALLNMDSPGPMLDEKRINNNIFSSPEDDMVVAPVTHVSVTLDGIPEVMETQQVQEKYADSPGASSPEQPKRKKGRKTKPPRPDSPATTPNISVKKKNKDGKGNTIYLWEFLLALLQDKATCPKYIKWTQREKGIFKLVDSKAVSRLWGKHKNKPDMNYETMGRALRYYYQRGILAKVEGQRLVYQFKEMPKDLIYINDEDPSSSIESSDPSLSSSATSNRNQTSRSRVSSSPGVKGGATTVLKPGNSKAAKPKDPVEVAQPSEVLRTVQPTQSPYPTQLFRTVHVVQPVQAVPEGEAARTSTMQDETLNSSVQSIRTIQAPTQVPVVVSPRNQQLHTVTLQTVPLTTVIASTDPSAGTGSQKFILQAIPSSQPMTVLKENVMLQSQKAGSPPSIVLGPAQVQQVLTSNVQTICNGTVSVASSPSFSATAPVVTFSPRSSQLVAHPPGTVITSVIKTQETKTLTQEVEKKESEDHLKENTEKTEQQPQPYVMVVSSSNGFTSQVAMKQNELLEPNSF

Sequence | binding signal [1] | binding signal [2] | binding signal [3] | binding signal [4] | binding signal [5] | binding signal [6] | binding signal [7] | binding signal [8] | binding signal [9]
AAGATA | 1.07 fold enrichment (6-mer frequency, TF over GST control) | 1.15 fold enrichment (6-mer frequency, TF over GST control) | 1.14 fold enrichment (6-mer frequency, TF over GST control) | 1.17 fold enrichment (6-mer frequency, TF over GST control) | 1.14 fold enrichment (6-mer frequency, TF over GST control) | 1.18 fold enrichment (6-mer frequency, TF over GST control) | 1.08 fold enrichment (6-mer frequency, TF over GST control) | 1.12 fold enrichment (6-mer frequency, TF over GST control) | 1.23 fold enrichment (6-mer frequency, TF over GST control)
TGATTT | 1.29 fold enrichment (6-mer frequency, TF over GST control) | 1.2 fold enrichment (6-mer frequency, TF over GST control) | 1.33 fold enrichment (6-mer frequency, TF over GST control) | 1.35 fold enrichment (6-mer frequency, TF over GST control) | 1.23 fold enrichment (6-mer frequency, TF over GST control) | 1.18 fold enrichment (6-mer frequency, TF over GST control) | 1.21 fold enrichment (6-mer frequency, TF over GST control) | 1.23 fold enrichment (6-mer frequency, TF over GST control) | 1.11 fold enrichment (6-mer frequency, TF over GST control)
TCAACG | 1.12 fold enrichment (6-mer frequency, TF over GST control) | 1.05 fold enrichment (6-mer frequency, TF over GST control) | 1.09 fold enrichment (6-mer frequency, TF over GST control) | 1.08 fold enrichment (6-mer frequency, TF over GST control) | 1.14 fold enrichment (6-mer frequency, TF over GST control) | 1.06 fold enrichment (6-mer frequency, TF over GST control) | 1 fold enrichment (6-mer frequency, TF over GST control) | 1.12 fold enrichment (6-mer frequency, TF over GST control) | 1.22 fold enrichment (6-mer frequency, TF over GST control)
CGATCC | 1.26 fold enrichment (6-mer frequency, TF over GST control) | 1.14 fold enrichment (6-mer frequency, TF over GST control) | 1.19 fold enrichment (6-mer frequency, TF over GST control) | 1.21 fold enrichment (6-mer frequency, TF over GST control) | 1.27 fold enrichment (6-mer frequency, TF over GST control) | 1.22 fold enrichment (6-mer frequency, TF over GST control) | 1.25 fold enrichment (6-mer frequency, TF over GST control) | 1.22 fold enrichment (6-mer frequency, TF over GST control) | 1.38 fold enrichment (6-mer frequency, TF over GST control)
TAATCC | 1.29 fold enrichment (6-mer frequency, TF over GST control) | 1.26 fold enrichment (6-mer frequency, TF over GST control) | 1.25 fold enrichment (6-mer frequency, TF over GST control) | 1.34 fold enrichment (6-mer frequency, TF over GST control) | 1.15 fold enrichment (6-mer frequency, TF over GST control) | 1.25 fold enrichment (6-mer frequency, TF over GST control) | 1.29 fold enrichment (6-mer frequency, TF over GST control) | 1.28 fold enrichment (6-mer frequency, TF over GST control) | 1.35 fold enrichment (6-mer frequency, TF over GST control)
CTATCC | 1.45 fold enrichment (6-mer frequency, TF over GST control) | 1.4 fold enrichment (6-mer frequency, TF over GST control) | 1.29 fold enrichment (6-mer frequency, TF over GST control) | 1.34 fold enrichment (6-mer frequency, TF over GST control) | 1.38 fold enrichment (6-mer frequency, TF over GST control) | 1.29 fold enrichment (6-mer frequency, TF over GST control) | 1.28 fold enrichment (6-mer frequency, TF over GST control) | 1.4 fold enrichment (6-mer frequency, TF over GST control) | 1.48 fold enrichment (6-mer frequency, TF over GST control)
CCATTG | 1.33 fold enrichment (6-mer frequency, TF over GST control) | 1.16 fold enrichment (6-mer frequency, TF over GST control) | 1.32 fold enrichment (6-mer frequency, TF over GST control) | 1.19 fold enrichment (6-mer frequency, TF over GST control) | 1.15 fold enrichment (6-mer frequency, TF over GST control) | 1.19 fold enrichment (6-mer frequency, TF over GST control) | 1.25 fold enrichment (6-mer frequency, TF over GST control) | 1.05 fold enrichment (6-mer frequency, TF over GST control) | 1.16 fold enrichment (6-mer frequency, TF over GST control)
TTTATT | 1.36 fold enrichment (6-mer frequency, TF over GST control) | 1.25 fold enrichment (6-mer frequency, TF over GST control) | 1.24 fold enrichment (6-mer frequency, TF over GST control) | 1.26 fold enrichment (6-mer frequency, TF over GST control) | 1.19 fold enrichment (6-mer frequency, TF over GST control) | 1.31 fold enrichment (6-mer frequency, TF over GST control) | 1.25 fold enrichment (6-mer frequency, TF over GST control) | 1.32 fold enrichment (6-mer frequency, TF over GST control) | 1.31 fold enrichment (6-mer frequency, TF over GST control)
